Assay outcomes from PubChem BioAssay.
Most compounds without a hit are left out; they make up all but 1.8% or so of the library.
697 NFkB inh – inhibitors of PMA/ionomycin-induced NF-kB reporter, 697 cells, primary screen, B-cell NF-kB inhibitor project, cell-based, luminescence, uHTS. 697 B-cell NF-kB luciferase reporter, 16 h. inhibition, % at 4 µM. 330,000 tested, 0.33% active; in the data active = inhibition above about 35%
Gli-Sufu antag – Gli-Sufu pathway antagonists, primary screen, luciferase luminescence, Sufu-KO-LIGHT cells, uHTS | Sufu-KO-LIGHT fibroblasts, Gli luciferase reporter luminescence | inhibition, % at 5 µM | 340,000 tested, 0.74% active | AID 588413, 2011;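 active = inhibition above about 55%, limit read from the data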
Jurkat NFkB inh – inhibitors of induced NF-kB luciferase reporter, primary screen, TCR NF-kB activation inhibitor project, cell-based, luminescence, uHTS. AID 435003, 2010. inhibition, % at 4 µM. Jurkat, PMA/ionomycin-induced NF-kB luciferase reporter. 330,000 tested, 0.53% active; in the data active = inhibition above about 50%
Beta apoptosis – inhibitors of cytokine-induced beta cell apoptosis, primary screen, luminescence; AID 435005, 2010; 300,000 tested, 0.8% active; protection from apoptosis, % (no concentration beside the values); INS-1E cytokine-induced death, ATP luminescence, 48 h; percent of positive-control rescue, neutral wells zero;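 active = Every replicate reaches about 75%, or at least half do and their mean reaches it too, limit read from the data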;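 note: higher means more ATP so stronger rescue from cytokine killing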
697 NFkB conf – PMA/ionomycin-induced NF-kB reporter inhibitors, 697 retest, confirmation, B-cell NF-kB inhibitor project, cell-based, luminescence, single concentration | inhibition, % at 4 µM | 2,000 tested, 35% active | shares compounds with 697 NFkB inh | 697 B-cell NF-kB luciferase, 16 h | AID 449746, 2010; in the data active = inhibition mostly above about 28%, no sharp cut-off; inactive = mostly below about 22%
Numbers stand for hits; – = inactive; · = no result given.

SMILES | 697 NFkB inh | Gli-Sufu antag | Jurkat NFkB inh | Beta apoptosis | 697 NFkB conf
O=C(CCCn1c(SCC(=O)Nc2ccccc2C(F)(F)F)nc2ccccc2c1=O)NCC1CCCO1 (stereo not drawn) | – | – | – | – | ·
CC[n+]1ccc(C)c2cc(SC(F)(F)F)ccc21 | – | – | – | – | ·
CSCCC(NS(=O)(=O)c1ccc(C)cc1)C(=O)N1CCN(C(c2ccccc2)c2ccccc2)CC1 (stereo not drawn) | – | – | – | – | ·
O=[N+]([O-])c1ccc(C[n+]2cc(-c3ccc(Cl)c(Cl)c3)n3c2CCCCC3)cc1 | – | – | – | – | ·
CCOC(=O)CSc1nc2ccc(N3CCOCC3)cc2c(=O)n1Cc1ccccc1 | – | – | – | – | ·
Cc1cn2c(nc1=O)OC1C(O)C(COC(=O)c3ccccc3)OC12 (stereo not drawn) | – | – | – | – | ·
CCC1C(=O)C(CC)C(c2ccccc2)NC1c1ccccc1 (stereo not drawn) | – | – | – | – | ·
CCc1ccccc1Nc1nc(N)nc(COC(=O)c2cccn2C)n1 | – | – | – | – | –
Cc1ccc(S(=O)(=O)N2CCC(C(=O)NCc3ccccc3Cl)CC2)cc1 | – | – | – | – | ·
Cc1ccc(C2C(C#N)=C(N)SC(N)=C2C#N)c(C)c1 | – | – | – | – | ·
COC(=O)c1ccccc1NC(=O)c1ccc(-c2ccc(Br)cc2)o1 | – | – | – | – | –
CCN(CC)c1ccc(NC(=O)COc2ccc(-n3cnnn3)cc2)cc1 | – | – | – | – | ·
COc1cc(/C=C/c2nc(N)nc(-c3ccccc3O)n2)cc(OC)c1OC | 36 | – | – | – | –
COc1ccc(-c2cc(C(=O)OCC(=O)NC3CC3)c3ccccc3n2)cc1OC | – | – | – | – | ·
CCCc1cc2c(cc1NC(=O)Cc1ccccc1)OCO2 | · | – | · | · | ·
CC(=O)c1nnn(-c2ccccc2C#N)c1C | – | – | – | – | ·
COc1ccc(S(=O)(=O)N2CCCCCC2)cc1C(=O)OCc1cccc(OC)c1OC | – | – | – | · | ·
C/C(=N\NC(=O)c1ccc(C)cc1C)c1ccc2c(c1)Nc1ccccc1S2 | – | – | – | – | ·
CCOC(=O)c1sc(NC(=O)c2ccc(C)s2)cc1C | – | – | – | – | ·
O=P(COCCO)(c1ccccc1)c1ccccc1 | – | – | – | · | ·
O=C(Nc1cccc(OC(=O)c2cccnc2)c1)c1cccnc1 | – | – | – | · | ·
COC(=O)c1ccc(NC(=O)CN2CCN(c3ccccc3C)CC2)cc1 | – | – | – | – | ·
N#CCSc1n[nH]c2nc3c(c(=O)n12)C1(CCCC1)Cc1ccccc1-3 | 37 | – | – | – | –
O=C(CS(=O)(=O)c1ccc(F)cc1)Nc1nnc(-c2cccs2)o1 | – | – | – | – | ·
CC(=O)/C(C#N)=C1\NC(=O)C(Cc2cc(Cl)ccc2Cl)S1 (stereo not drawn) | – | – | – | – | –
SMILES | 697 NFkB inh | Gli-Sufu antag | Jurkat NFkB inh | Beta apoptosis | 697 NFkB conf
CC(=O)/C(C#N)=C1\NC(=O)C(Cc2ccccc2Cl)S1 (stereo not drawn) | – | – | – | – | –
O=C(OCc1nnc(-c2ccccc2)o1)C1CC(=O)N(CCc2ccccc2)C1 (stereo not drawn) | – | – | – | – | ·
Cc1ccc(Nc2nc(NCc3ccco3)c3ccccc3n2)cc1 | – | – | – | 76.5 | –
COc1cnc(-c2ccccn2)nc1Oc1ccccc1 | – | – | – | · | ·
Cn1c(=O)cc(OCC(=O)NCc2ccccn2)c2ccccc21 | – | – | – | – | ·
O=C(Nc1ccc(F)cc1)C1CCC(CNc2c(N3CCCCC3)c(=O)c2=O)CC1 (stereo not drawn) | 38 | – | – | – | –
COc1ccccc1Cn1c(=O)c2ccccc2n2c(Sc3ncnc4sccc34)nnc12 | 35 | – | – | – | –
COc1cc(C(=O)Nc2cc(C)c(OCC(=O)N3CCOCC3)c(C)c2)cc(OC)c1OC | 36 | – | – | – | 32
CC(CSc1nnnn1-c1ccccc1)Cn1c(N2CCCC2)nc2c1c(=O)[nH]c(=O)n2C (stereo not drawn) | – | – | – | – | ·
Cc1ccc(N=C/C(C(=O)C(F)(F)F)=C(\O)c2cccs2)cc1 | – | – | – | – | –
CC(C)c1ccc(/C=C2\SC(=S)N(CCC(=O)NCCCn3ccnc3)C2=O)cc1 | 38 | – | – | · | 38
CCCC#Cc1ccc2c(c1)COc1c3ccccc3nn1-2 | – | – | – | – | ·
COc1ccc(NC(=O)N(C)C[C@@H]2Oc3c(NC(=O)Nc4c(C)noc4C)cccc3C(=O)N([C@@H](C)CO)C[C@@H]2C)cc1 | – | – | – | – | ·
CCc1ccc(/C=C2/SC(=S)N(CCC(=O)Nc3cccnc3)C2=O)cc1 | 77 | – | – | – | 67
CC(C)CCNC(=O)C1CC(c2cccc([N+](=O)[O-])c2)=NO1 (stereo not drawn) | – | – | – | – | ·
CCOC(=O)/C(C#N)=C\c1cccnc1 | – | – | – | – | ·
CCN(C(=O)COc1cccc(-n2cnnn2)c1)C1CCS(=O)(=O)C1 (stereo not drawn) | – | – | – | – | ·
COc1cccc(/C=C/c2ccc3cccc(O)c3n2)c1 | – | – | – | – | ·
Cc1cc2ncc(-c3cccs3)nc2cc1C | – | – | – | – | –
COc1ccc(-n2c(-c3ccc(Br)cc3)c[n+]3c2CCc2ccccc2-3)cc1 | 101.1 | 86.2 | – | 104.3 | 47.0
COc1cc(OC)cc(-c2nnc(Nc3nc4c(F)cccc4s3)o2)c1 | 39 | – | – | – | –
COc1ccccc1N1CCN(CCCn2c(=S)[nH]c3ccccc3c2=O)CC1 | – | – | – | – | ·
Cc1c(/C=N/NC(=O)c2cccs2)c2ccccc2n1Cc1ccccc1Cl | – | – | – | – | –
Cc1ccc2nc(SCC(=O)NCc3ccccc3Cl)nc(=O)n2c1 | – | – | – | · | ·
O=C(O)CCSc1nc2ccccc2s1 | 40.1 | – | – | – | 34.6
SMILES | 697 NFkB inh | Gli-Sufu antag | Jurkat NFkB inh | Beta apoptosis | 697 NFkB conf
CC(C)(C)C(CCl)C(=O)NN=C(c1ccccc1)c1ccccc1 (stereo not drawn) | – | – | – | – | ·
O=C(Oc1ccc(F)cc1)c1cccnc1 | – | – | – | – | ·
COc1ccc(Br)cc1S(=O)(=O)NNC(=O)c1c(C)nc2ccccn12 | – | – | – | – | ·
Cc1nc2ncccn2c1-c1csc(Nc2cccc(C(=O)O)c2)n1 | – | – | – | – | ·
O=C1NC[C@@H](c2ccccc2)OC(=O)[C@H](Cc2ccc(F)cc2)C/C=C\C[C@H]1CC(=O)N(CCO)Cc1ccccc1 | – | – | – | – | ·
CCCc1nc2oc3c(NCCN(C)C)ncnc3c2c2c1CCCC2 | – | – | – | – | ·
CC(C)c1nc2oc3c(NCC4CCCO4)ncnc3c2c2c1CCC2 (stereo not drawn) | 42 | – | – | – | –
COc1cccc(CNc2ncnc3ccc(-c4c(C)noc4C)cc23)c1 | – | – | – | – | ·
COc1cccc(C2CC(=O)Nc3cc4c(cc32)OCCO4)c1OC(C)C (stereo not drawn) | – | – | – | · | ·
CCCC[n+]1ccn(-c2nc3ccccc3nc2[N-]S(=O)(=O)c2ccc(Br)cc2)c1 | 37 | – | – | – | –
O=C(CSc1nnc2ccccn12)NCc1ccco1 | – | – | – | – | ·
Cn1c(=O)cc(OCCCC(=O)NCc2ccccn2)c2ccccc21 | 36.5 | – | – | – | 31.2
